Source: PubChem BioAssay
A selection: hits, their analogues and other compounds. The true share with any hit is near 11%.
NIH3T3 tox: cytotoxic compounds in NIH 3T3 cells. hit rate 4.3% among 94,000. AID 1345082. NIH 3T3 viability, CellTiter-Glo ATP luminescence, 48-72 h. Potency, µM (doses to about 96.7 µM), inactives show at the highest dose activity change, negative = cytotoxicity, usual class: inhibitors; note: % is set by controls: 0 for no effect and ±100 for the full control effect; nearly all actives have a fitted effect of over 55% in size
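Luminescent ATP readout (CellTiter-Glo, 10 min RT) after 48 or 72 hr compound exposure of NIH 3T3 cells seeded at 400 cells/well in 1536-well format; quantitative HTS.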
FLuc inh-1: inhibitors of firefly (Photinus pyralis) luciferase; P08659; purified P. pyralis luciferase, luminescence, biochemical; Potency, µM (series often up to 115 µM), usual class: inhibitors; hit rate 2.5% among 76,000; note: % is set by controls: 0 for no effect and ±100 for the full control effect; nearly all actives have a fitted effect of over 65% in size
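Biochemical qHTS: compound (6-point titration) added to 10uM D-luciferin plus 10uM ATP in Tris acetate pH 7.5 buffer with Mg, Tween-20 and BSA, then purified enzyme at 10nM; light output imaged.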
HEK293 tox: HEK 293 cell cytotoxicity; AID 1345083; Potency, µM (titrated, usually from 115 µM), for inactives: top-dose activity change, negative = cytotoxicity, hits mostly inhibitors; HEK 293 viability, ATP luminescence (CellTiter-Glo), 48-72 h; hit rate 6.6% among 94,000; note: % is set by controls: 0 for no effect and ±100 for the full control effect; nearly all actives have a fitted effect of over 60% in size
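Read-out: CellTiter-Glo ATP luminescence. Cells: HEK 293, 250 cells/well. Exposure: 48 or 72 hr, 37 degree Celsius.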
NPR1 antag: antagonists of human natriuretic peptide receptor Npr1; P16066; HEK293 hNpr1 GloSensor cGMP, ANP-stimulated luminescence; Potency, µM (top dose mostly 46.3 µM), for the others: at the top dose activity change, negative = inhibition, hits mostly inhibitors; hit rate 1.6% among 76,000; calls by dose curve; note: % is set by controls: 0 for no effect and ±100 for the full control effect; nearly all actives have a fitted effect of over 60% in size
Target sequence (P16066 whole entry, looked up): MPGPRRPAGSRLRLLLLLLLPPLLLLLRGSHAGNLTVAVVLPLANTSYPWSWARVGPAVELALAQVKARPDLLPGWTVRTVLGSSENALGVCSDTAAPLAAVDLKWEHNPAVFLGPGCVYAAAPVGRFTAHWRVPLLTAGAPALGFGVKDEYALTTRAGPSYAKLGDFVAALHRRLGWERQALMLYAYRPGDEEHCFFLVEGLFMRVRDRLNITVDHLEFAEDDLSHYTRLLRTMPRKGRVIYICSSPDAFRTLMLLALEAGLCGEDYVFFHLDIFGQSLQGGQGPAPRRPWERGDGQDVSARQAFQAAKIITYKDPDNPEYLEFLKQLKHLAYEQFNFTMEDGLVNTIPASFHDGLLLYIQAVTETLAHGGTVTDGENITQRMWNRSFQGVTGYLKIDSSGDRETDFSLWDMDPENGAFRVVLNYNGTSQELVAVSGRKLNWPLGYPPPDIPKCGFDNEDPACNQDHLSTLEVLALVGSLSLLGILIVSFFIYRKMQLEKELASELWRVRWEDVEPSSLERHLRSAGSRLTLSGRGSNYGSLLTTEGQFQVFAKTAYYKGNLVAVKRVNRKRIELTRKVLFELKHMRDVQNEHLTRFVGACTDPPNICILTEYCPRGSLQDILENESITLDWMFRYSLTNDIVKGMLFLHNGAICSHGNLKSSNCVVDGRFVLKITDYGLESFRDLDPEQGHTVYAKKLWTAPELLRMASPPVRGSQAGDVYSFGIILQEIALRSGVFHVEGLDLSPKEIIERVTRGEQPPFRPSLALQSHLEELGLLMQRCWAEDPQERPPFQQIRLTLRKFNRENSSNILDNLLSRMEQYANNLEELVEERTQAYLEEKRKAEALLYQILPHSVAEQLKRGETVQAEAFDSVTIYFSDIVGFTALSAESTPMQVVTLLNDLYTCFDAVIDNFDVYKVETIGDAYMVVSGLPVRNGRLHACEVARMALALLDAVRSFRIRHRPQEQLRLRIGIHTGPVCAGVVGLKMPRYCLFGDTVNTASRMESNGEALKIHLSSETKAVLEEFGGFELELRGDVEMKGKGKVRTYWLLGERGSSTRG
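Compound pre-incubated 30 min at room temperature on GloSensor-loaded HEK293 cells stably carrying hNpr1 and the pGS-40F cGMP biosensor. Stimulation uses hNppA at 0.1 nM final; luminescence is taken at baseline and 20 min post-agonist.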
FLuc SDR -ATP: binders stabilizing firefly luciferase, without ATP. shares compounds with FLuc inh-1. Purified FLuc-C-HiBiT, Nano-Glo HiBiT luminescence, no ATP. Potency, µM (titrated, usually from 32.7 µM), for inactives: at the top dose activation (signal gain), hits mostly activators. hit rate 7.8% among 1,300; note: nearly all actives have a fitted effect of over 55% in size
FLuc SDR ATP: binders stabilizing firefly luciferase, plus ATP; shares compounds with FLuc inh-1; purified FLuc-C-HiBiT + ATP, HiBiT complementation luminescence; Potency, µM (top dose mostly 32.7 µM), for inactives: top-dose activation (gain of signal), most hits filed as activators; hit rate 8.7% among 1,300; AID 1963319;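 note: signal reports ligand binding via conformational change of the enzyme rather than luciferase catalysis; % of control where 0% means no effect; nearly all actives have a fitted effect of over 55% in size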
FLuc inh-2: blocks firefly luciferase enzymatic activity; shares compounds with FLuc inh-1; hit rate 42% among 1,300; Potency, µM (highest dose often 32.7 µM), inactives show at the top dose activity change, negative = inhibition, actives largely listed as inhibitors; purified FLuc-C-HiBiT enzyme, luciferin luminescence; note: % is set by controls: 0 for no effect and ±100 for the full control effect; nearly all actives have a fitted effect of over 70% in size
An asterisk follows results filed as active; i = inactive; ? = inconclusive; . = not tested or not shown; [ ] = remark or other dose. Unless noted, calls come from the whole dose curve; as a rule, active = well fitted curve in the direction sought with a large enough effect; inconclusive = small, poorly fitted or top-dose-only effect, or another doubt; inactive = no such curve, though single readings can be large; an effect the other way counts as inactive or inconclusive. Potency is the fitted concentration of half-maximal effect.

SMILES	NIH3T3 tox	FLuc inh-1	HEK293 tox	NPR1 antag	FLuc SDR -ATP	FLuc SDR ATP	FLuc inh-2
COCc1ccc2c(c1)c(OC(C)(C)C(=O)Nc1ccc(OC)cc1)nn2Cc1cccnc1	?	i	-5.9%	5.0%	.	.	.
Cc1ncc2n1C(=O)N(C1CCN(Cc3ccc(F)cc3)CC1)C2	-25.0%[138 µM]	i	?	22.7%[70.6 µM]	.	.	.
O=C(c1ccc(Cl)nc1)N1CCCN(CCn2nc3n(c2=O)CCCC3)CC1	-22.1%	.	-14.0%	.	.	.	.
COc1ccccc1-c1nc(-c2nnn3c2COC(c2ccc(C)cc2)C3)no1 (stereo not drawn)	-13.3%	i	-6.6%	16.5%	.	.	.
Cc1cc(C)cc(C(=O)N2c3ccccc3CC2c2nc(C3CC3)no2)c1 (stereo not drawn)	?	i	?	-19.6%	.	.	.
O=C(NC1CCCN(c2cc(-c3ccc(F)cc3)[nH]n2)C1)c1ccc2ncccc2c1 (stereo not drawn)	?	4.47µM*	?	-19.3%	-3.4%	-3.3%	8.81µM*
CN(C)c1cccc(C(=O)NC2CCN(c3cc(-c4ccccc4)[nH]n3)C2)c1 (stereo not drawn)	?	7.08µM*	?	-26.0%	12.8%	7.85µM*	7µM*
Cc1cn2nc(C(=O)Nc3ccc(N(C)C)cc3)cc2c(N2CCCC2)n1	?	5.01µM*	?	9.6%	12.8%	13.2%	?
O=C1Cc2c(-c3cccc4ccccc34)n[nH]c2CN1CCOc1ccccc1	44.7µM*	10µM*	44.7µM*	?	6.5%[49.3 µM]	10.2%[49.3 µM]	?
COc1ccc(C(=O)Nc2ccc(-c3nc4ccccc4s3)c(Cl)c2)cc1Cl	.	.	.	.	13.6%	10.9%	-12.0%
Cc1nnc(-c2cc(-c3cccc(N(C)C)c3)ccn2)n1Cc1ccncc1	?	i	0.7%[172 µM]	-0.4%[70.6 µM]	.	.	.
COC1CCOC2(CCN(C(=O)c3nn(C)c4ccccc34)CC2)C1 (stereo not drawn)	0.8%	i	-2.0%	5.3%	.	.	.
CCCC(=O)Nc1cnc(-c2ccc(C)cc2)nc1	-7.5%	2µM*	?	?	?	?	3.51µM*
COc1cccc(-c2ncc3c(n2)OCCN(Cc2ccccc2)C3=O)c1	?	2.82µM*	?	?	23.6%[49.3 µM]	?	?
COc1c(C)cccc1C(=O)Nc1ccc(-c2nc3ccccc3s2)c(Cl)c1	.	.	.	.	7.5%	6.5%	-15.5%
COc1ccc([C@H]2C[C@@H](O)[C@@H](O)[C@@H]2NCc2cnn(C)c2)cc1	-7.0%[138 µM]	i	-11.7%[172 µM]	-2.6%[70.6 µM]	.	.	.
O=C(NCc1ccc(F)cc1Cl)C1CCN(C(=O)c2ncn3c2COC(c2ccccc2)C3)CC1 (stereo not drawn)	i	12.6µM*	-2.3%	-11.7%	12.9%	?	?
O=C(O)CCSc1nnc(-c2ccc(Cl)cc2Cl)o1	.	.	.	.	?	0.7µM*	0.495µM*
Cc1ccc(C(=O)N2CCC3(CC2)CC(c2cccnc2)=NO3)cc1	?	i	?	16.2%[70.6 µM]	.	.	.
COc1ccc(-c2ccc(COc3ccc4c(cnn4CCC(=O)O)c3)cc2)c(C)c1	?	?	?	-8.6%[70.6 µM]	.	.	.
Cc1cc(C)cc(NC(=S)N[C@H]2CO[C@H]3[C@@H]2OC[C@H]3O)c1	i	i	-8.5%[172 µM]	4.3%[70.6 µM]	.	.	.
CCOc1ccc(C(=O)Nc2ccc(-c3nc4ccccc4s3)c(C)c2)cc1OCC	.	.	.	.	18.4%	10.7%	-10.3%
CC(C)[C@@H]1CN(C(=O)c2ncn[nH]2)C[C@H]1NS(=O)(=O)N(C)C	i	i	i	4.6%	.	.	.
COCCN(CCNC(=O)C1Cn2cccc2C(=O)N1)Cc1ccco1 (stereo not drawn)	i	i	-2.0%	-10.6%	.	.	.
Cc1noc(-c2ccc(OC3CN(C(=O)Nc4cccc(F)c4)C3)cc2)n1	?	i	?	?	.	.	.
SMILES	NIH3T3 tox	FLuc inh-1	HEK293 tox	NPR1 antag	FLuc SDR -ATP	FLuc SDR ATP	FLuc inh-2
Cc1ccc2oc([C@H]3CCN(Cc4cccs4)C3)nc2c1	?	10µM*	100µM*	-22.5%[70.6 µM]	17.7%[49.3 µM]	16.4%[49.3 µM]	?
COc1ccc(-c2noc(N3CCc4ccccc43)n2)cc1	-9.6%	1.58µM*	0.3%	?	25.3%	?	3.13µM*
O=C(NCCc1ccccc1)C1CCN(C(=O)c2ccc(-c3cccs3)cc2)CC1	-23.8%	.	-22.5%	.	.	.	.
CN(C)c1cccc(NC(=O)Cc2c[nH]c3ncc(-c4ccccc4)cc23)c1	?	i	?	?	.	.	.
Cc1cc(=O)n(CC(=O)N2CCN(c3ccc(F)cc3)CC2)c(-c2ccc(F)cc2)n1	i	i	11.4%	4.4%	.	.	.
Cc1nncn1C1CCN(S(=O)(=O)c2cccc(Br)c2)CC1	-5.6%	i	-2.0%	5.8%	.	.	.
O=C(NCc1cccc(Cl)c1)C1CCCN(c2nn3cc(-c4ccc(F)cc4)nc3s2)C1 (stereo not drawn)	.	.	.	.	21.1%	?	?
Cc1noc(-c2ccccc2Cl)c1C(=O)NCc1cc(F)cc(F)c1	?	i	?	3.0%	.	.	.
O=C1c2cnc(-c3cc4ccccc4o3)nc2OCCN1Cc1ccccc1	?	0.1µM*	?	8.91µM*	?	?	1.61µM*
COc1cccc(NC(=O)CCc2nc(-c3ccc(C(C)(C)C)cc3)no2)c1	.	.	.	.	20.3%	15.7%	7µM*
CCOC(=O)CCNC(=O)N1CCC(Oc2ncccc2C(=O)N2CCCCC2)C1 (stereo not drawn)	-6.7%	i	-1.9%	0.9%	.	.	.
CCOc1ccc(C(=O)N2CCCC(n3cc(-c4nc(C(C)C)no4)nn3)C2)cc1 (stereo not drawn)	-10.6%	i	?	-17.3%	.	.	.
OC1CN(Cc2ccc(-c3cnc4c(OCc5ccccc5)nccn34)cc2)C1	89.1µM*	5.01µM*	?	-27.4%[70.6 µM]	25.9%[49.3 µM]	?	?
CCN1c2cc(C(=O)Nc3cc(OC)cc(OC)c3)ccc2C(=O)N2CCCCC21 (stereo not drawn)	-22.0%	i	?	-7.1%	.	.	.
CN(CCn1cc(-c2cncnc2)nn1)S(C)(=O)=O	-4.2%	i	-7.6%	4.8%	.	.	.
CC(=O)N1CCCN(c2ccc(-c3nc(-c4ccccc4F)no3)cn2)CC1	1.4%	12.6µM*	-0.7%	-3.1%	12.7%	?	?
Cc1ccc(C(=O)NCc2ccnc3[nH]ccc23)cc1	-2.3%[138 µM]	?	3.1%[172 µM]	1.4%[70.6 µM]	.	.	.
